We go through 100 compounds from ChEMBL document CHEMBL3988442, “University of Dundee, Small-Polar-MMV Screening Library” (2021).

Molecules are shown by their SMILES. Hit rate of the full screen: of about 48,000 compounds, about 13,000 (27%) showed an effect of 50% or more. This is one part of the list.

The experiment deals with Wolbachia pipientis. As to the kind of experiment: Anti-Wolbachia Cell-Based Screen. Format: functional. Also noted: scale not given: in the data most compounds retested in dose-response had high values. Particulars: 5 µM.
With `CS(=O)(=O)Cc1nc(CN2CCC(C(F)(F)F)CC2)cs1`, the “Percent Effect” value is -5.539%. Take `CCCc1cc(C(=O)N(C)Cc2cnc3ccccc3n2)n(C)n1`: the “Percent Effect” value is -19.21%.

Turning to `CCc1nccn1CCC(=O)N1C[C@H]2CC[C@@H]1CN(C(=O)N(C)C)C2`, the “Percent Effect” value was -6.839%. `Cc1cc(C)n(C2CN(C(=O)Cn3c(C)cc(=O)c4ccccc43)C2)n1`: the “Percent Effect” value is recorded as 17.29%.

On to `Cc1cc(C)n(CC2CCCN2CCc2ccncc2)n1` (stereo not given), for which the “Percent Effect” value is on record as -8.858%. Turning to `CCOCc1ncn2c1CN(S(=O)(=O)c1cccs1)CC2`, the “Percent Effect” value is on record as -7.388%. For `CC(C)Cc1cc(C(=O)N2CCC(N3CCCC3)CC2)cc(O)n1`, the “Percent Effect” value was 3.394%. The value for `Cc1nc(CCN(C)C(=O)CN2C(=O)OC[C@@H]2c2ccccc2)no1` was 2.107%.

As to `Cc1cc2c(=O)n3c(nc2s1)CCN(C(=O)c1ccncc1)CC3`, the “Percent Effect” value was -15.49%. The value for `Cc1ccc(CN(C)C)cc1NC(=O)C1CC1` was -4.043%; that for `N#CC1(C(=O)N2Cc3cc(-c4cc[nH]n4)ccc3C2c2cnco2)CC1` (stereo not given) was -31.27%. For `COc1ccc(OC2CCN(C(=O)C(C)Cn3cccn3)CC2)cc1` (stereo not given), the “Percent Effect” value is on record as -7.925%. Turning to `CCc1c(C)nc2n(c1=O)CC(C(=O)Nc1ccccc1C)CS2` (stereo not given), the “Percent Effect” value is 112.9%. In the case of `COc1c(F)cc(-c2cn(CCn3c(C)cc(C)nc3=O)nn2)cc1Cl` it was -4.684%; in that of `COc1cc(CNc2cnn(C(C)(C)C)c(=O)c2Cl)ccn1`, -46.44%. As for `Cc1cc(N2C[C@H](NC(=O)C3(C#N)CCOCC3)[C@@H](C(C)C)C2)ccn1`, the “Percent Effect” value amounted to 95.25%. In the case of `CC(C(=O)N1CCOCC1)n1nc(-c2cccs2)cc(N)c1=O` (stereo not given) it was 87.73%; in that of `CC(=O)Nc1ccc(C(=O)N2CCOc3nc(C)ccc32)cc1`, -10.66%; in that of `CCOCC(=O)Nc1ncn(Cc2cccc(Br)c2)n1`, 5.844%. Take `O=C(CCc1ccc(Br)cc1F)NS(=O)(=O)c1ccc2c(c1)OCCO2`: the “Percent Effect” value is on record as -3.282%. In the case of `Cc1cc(C2CCCN(CCc3ccc4c(c3)CCO4)C2)n[nH]1` (stereo not given) it was 104%; in that of `CC(O)CN1CCC(CN(C)Cc2cc(C#N)ccc2F)CC1` (stereo not given), -5.082%; in that of `CN(Cc1cnn(C)c1)C(=O)NC1CCS(=O)(=O)C1` (stereo not given), -13.78%.

`COC(C)c1cccc(NCc2ccsc2)c1` (stereo not given): the “Percent Effect” value was -13.03%. In the case of `NC(=O)CCn1ccc(NC(=O)c2ccc(OCC3CC3)cc2)n1` it was -25.96%.

In the case of `CCCC(NC(=O)c1cc(C)ccc1C)c1nnn[nH]1` (stereo not given), the “Percent Effect” value is on record as -4.44%.

Turning to `Cc1c(Cl)cccc1NC(=O)Cn1cc(C(=O)O)ccc1=O`, the “Percent Effect” value is recorded as 1.545%. Consider `N#Cc1cccnc1N[C@@H]1c2ccccc2C[C@@H]1O`, for which the “Percent Effect” value is reported as 4.876%. Take `O=c1cc(Cn2cncn2)nc2n1CCCN(CC1CC1)C2`: the “Percent Effect” value amounted to -9.621%. Regarding `CC(=O)N1CCC(Oc2ccc(Cl)cn2)CC1`, the “Percent Effect” value was -4.055%. In the case of `CN(C)S(=O)(=O)N1CCCC1c1cccc(-n2ccnc2)n1` (stereo not given) it was 119.1%; in that of `COc1ccc(-c2noc([C@@H](C)NC(=O)NC(C)(C)C)c2C(=O)O)cc1`, -18.05%. Take `CCN(CC)C(=O)Cn1c(=O)n(Cc2ccco2)c2ncccc21`: the “Percent Effect” value was determined as 92.26%. In the case of `O=C(CN1CCN(c2nccs2)CC1)Nc1cccnc1` it was 105.2%; in that of `O=C(Cc1nc(-c2ccncc2)n[nH]1)NCCCN1CCOCC1`, 108.4%; in that of `Cn1cccc1C(=O)Nc1cc(F)ccc1OCC1CCCO1` (stereo not given), -3.687%.

Turning to `Cc1n[nH]cc1CNC1CCN(c2ccccc2)CC1.Cl`, the “Percent Effect” value is recorded as -14.69%. Take `CN(CCc1cn[nH]c1)C(=O)C1CC(=O)N(Cc2cccnc2)C1` (stereo not given): the “Percent Effect” value was 1.356%. In the case of `O=C(c1cccc(Cl)c1)N1CC[C@@H](N2CCC(O)CC2)[C@H](O)C1`, the “Percent Effect” value is reported as -1.425%. The value for `Cc1ccc(-n2c(COCC(=O)O)nc3c(C)cccc32)nc1` was -11.98%. The value for `COCCOC[C@]1(CNCc2ccc(F)cc2)C[C@@H](O)[C@@H](O)C1.Cl` was 9.118%. With `O=c1[nH]cnc2c1CCN(S(=O)(=O)c1ccc(OC(F)(F)F)cc1)C2`, the “Percent Effect” value is listed as 93.77%.

Take `COC(=O)N1CCc2ccccc2C1C(=O)NCc1nc(C)no1` (stereo not given): the “Percent Effect” value is given as 2.573%. The value for `CC(C)c1cccc(S(=O)(=O)NCCCN2CCC(O)CC2)c1` was -12.32%. The value for `CC(CN1CCCCCC1)NCc1nncn1C1CCCCC1` (stereo not given) was -0.3524%. In the case of `COc1cccc(-c2ccc3nc(C4CCN(C(C)=O)CC4)nn3c2)c1`, the “Percent Effect” value came to 108.3%. For the compound `CCc1ncc(C(=O)N2CCN(c3cnn(C)c(=O)c3)CC2)cn1`, the “Percent Effect” value turned out to be -4.796%.

For the compound `CC(=O)c1ccc(N2CCCC(CO)(CCOc3ccccc3)C2)nc1` (stereo not given), the “Percent Effect” value is 5.356%. Turning to `Cc1nc(-c2c(C)noc2C)cc(C2CCN(S(=O)(=O)N(C)C)CC2)n1`, the “Percent Effect” value came to 103.8%.

Take `Cc1c[nH]nc1C1CCN(c2cnccn2)C1` (stereo not given): the “Percent Effect” value is 87.37%.

`CN(CCc1ccccn1)C(=O)c1cn2c(n1)CNCC2`: the “Percent Effect” value was determined as -0.4774%. In the case of `CCc1cc(CN(C)Cc2nc(-c3ccc(OC)cc3F)oc2C)on1` it was -9.467%; in that of `CN(Cc1ccccn1)C(=O)CNC(=O)N1CCc2ccccc2C1`, 97.17%. In the case of `O=C(NCCN1CCOCC1)NCc1ncc(-c2ccccc2)o1` it was 4.39%; in that of `CCc1c(C(=O)Nc2ccc(F)c(C(=O)NC)c2)cnn1CC(C)C`, 115.2%.

As to `CSCc1cccc(S(=O)(=O)NCCCO)c1`, the “Percent Effect” value is -5.091%. The value for `CNC(=O)C1(N2CCC[C@H]2C(=O)NC2CCCCC2)CCOCC1.Cl` was -2.575%; that for `NS(=O)(=O)CCNC(=O)c1ccc(OCc2ccccc2)nc1` was 5.557%. For `O=C(NCc1nnc2n1CCCC2)N1CCc2sccc2C1`, the “Percent Effect” value is 127.9%. For the compound `CN(C)c1cnn(CC(=O)N2CCN(c3ccccc3)CC2)c(=O)c1`, the “Percent Effect” value is given as 3.087%. The value for `Cc1n[nH]c(C)c1NC(=O)CCc1cccc(C2CCCN(C)C2)n1` (stereo not given) was 122.5%; that for `COc1ccc2c(c1)CN(Cc1ccco1)C(=O)CCN2` was 81.17%; that for `CN(C)C(=O)N1Cc2nnn(C)c2C(COCC2CC2)C1` (stereo not given) was 7.957%. In the case of `CC(=O)c1cn(CCC(=O)NCCC(=O)O)c2ccccc12` it was 11.28%; in that of `O=C(O)c1coc(COc2cccc(F)c2)n1`, 4.925%; in that of `CN(C)C(=O)CCCn1ccc(NCc2ccc(C#N)cc2)n1`, -12.19%. The value for `COc1cccc(-c2cc(NCC(=O)O)nc3[nH]ccc23)n1` was -3.915%.

With `COCC(=O)NC[C@H]1CC[C@H](c2nnc(-c3cccnc3)o2)CC1`, the “Percent Effect” value is 199.6%. `CC(NCc1c(C(C)C)nn(C)c1N1CCOCC1)C(N)=O` (stereo not given): the “Percent Effect” value is listed as 1.644%. Take `Cc1ccc(C(=O)N(C)C)cc1NC(=O)COCC1CC1`: the “Percent Effect” value is -15.5%.

Turning to `FC(F)(F)CCN(Cc1ccon1)C1CCCC1`, the “Percent Effect” value is 5.052%.

Turning to `CCN1CCn2c(C)cnc2C12CCN(C(=O)Cc1ccccc1)CC2.O=C(O)C(F)(F)F.O=C(O)C(F)(F)F`, the “Percent Effect” value was 97.89%. For the compound `CN(C)c1ccccc1C(=O)N1CCOC2(CNCCOC2)C1` (stereo not given), the “Percent Effect” value is recorded as -52.05%.

With `O=C(Nc1cccnc1)N1CCC(n2ccc(C(F)(F)F)n2)CC1`, the “Percent Effect” value was -10.86%. In the case of `CN1CCC(Cc2cc(Nc3ccccn3)ncn2)CC1` it was 68.08%; in that of `CC(C)(C)OC(=O)N1CSC[C@@H]1C(=O)NCc1ccsc1`, -2.991%. Take `Cc1cc(OCc2cccc(F)c2)ccc1NC(=O)C(C)NC(N)=O` (stereo not given): the “Percent Effect” value was -0.2467%. In the case of `CCn1c2c(ccc1=O)CC(N)CC2` (stereo not given) it was -10.57%; in that of `COc1ccc2cccc(CC(=O)NCCCc3n[nH]c(C)n3)c2c1`, -4.195%; in that of `O=C(c1cccnc1)N1CCc2c(COCC3CC3)cncc2C1`, 11.19%. In the case of `Cc1cnc(CNC(=O)C[C@@H]2COC[C@H]3CN(C4CCC4)C[C@@H]23)cn1` it was -2.895%; in that of `COc1cc(N2CCC3(CC2)CC(N2CCOCC2)CO3)ncn1` (stereo not given), -10.74%. In the case of `CN(C(=O)COC1CCCC1)C1CCN(CC2CCOC2)CC1` (stereo not given) it was -27.33%; in that of `O=C(c1[nH]nc(C2CC2)c1Cl)N1CCCC1`, -9.749%.

`CCCc1cc(N2CCCC2Cn2nc(C)cc2C)n2ncnc2n1` (stereo not given): the “Percent Effect” value is on record as -3.923%. In the case of `CCc1nc(C2CCCN(C(=O)c3ccncc3)C2)no1` (stereo not given) it was 123.6%; in that of `COCCN(CCOC)c1ncccc1Cl`, 3.894%; in that of `C1CC(CN2C[C@@H]3C[C@@H](c4nnc(C5CC5)o4)O[C@@H]3C2)C1`, 108.7%. For the compound `CCc1nnc(Nc2cc(C)nc(C3CCN(c4ccncn4)C3)n2)s1` (stereo not given), the “Percent Effect” value came out at 171.2%. Take `COCCN1CCN(C(=O)c2ccc(C)cc2OC)[C@H]2CS(=O)(=O)C[C@H]21`: the “Percent Effect” value was 5.009%. In the case of `Cc1noc(C)c1CN(C)CC(=O)/N=c1\cc[nH]n1C(C)C1CC1` (stereo not given) it was -5.789%; in that of `CC(=O)Cn1cc(C#N)c(=O)c2cc(Br)ccc21`, -39.25%. In the case of `CC1c2cc(F)ccc2CCN1C(=O)c1[nH]c(=O)[nH]c(=O)c1N` (stereo not given) it was 103.3%. In the case of `CCOCC(=O)N1C[C@H]2CCC[C@@]2(COC)C1`, the “Percent Effect” value came out at 105.6%. `COC(=O)CN1Cc2cc3c(cc2NCCC1=O)OCO3`: the “Percent Effect” value was 87.85%. In the case of `Cc1noc(C)c1CNC(=O)N1Cc2ccccc2N(C)CC1C` (stereo not given) it was 7.877%; in that of `CCn1cnnc1C1CCCN(C(=O)COc2ccc(Cl)cc2)C1` (stereo not given), 6.691%; in that of `Cc1cc(NC(=O)CN2CCCC(Cn3cncn3)C2)no1` (stereo not given), -8.5%. `COCCN1CCOCC12CCN(C(=O)Cc1cccs1)CC2.O=C(O)C(F)(F)F`: the “Percent Effect” value is on record as 7.053%. In the case of `Cn1nc(CN2CCCC2)c2c1CN(c1cnccn1)CC2.O=C(O)C(F)(F)F.O=C(O)C(F)(F)F`, the “Percent Effect” value is 110%.
